Screening data as filed in PubChem.
FBA Mtb inh: Mtb FBA enzyme inhibitors, primary screen, biochemical, fluorescence, strain H37Rv | Fructose-bisphosphate aldolase (Mycobacterium tuberculosis (strain ATCC 25618 / H37Rv)), … | purified M. tuberculosis FBA, fluorescence read-out | inhibition, % at 1 µM | actives 2.3% (n = 360,000) | AID 588726, 2011; in the data active = inhibition above about 27%;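 also: 0% = vehicle and 100% = reference inhibitor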
GDH-TPI inh: GDH-TPI coupling enzyme inhibitors, primary screen, artefact control for M. tuberculosis FBA inhibitor project, biochemical, absorbance, full deck; GDH-TPI coupled enzyme counterscreen, NADH absorbance; inhibition, % at 4.8 µM; actives 1.2% (n = 360,000); in the data active = inhibition above about 30%;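 also: 0% = DMSO wells and 100% = wells lacking the enzyme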
RecA intein inh: Mtb RecA intein splicing inhibitors, primary screen, biochemical, fluorescence, HTS; Protein RecA (Mycobacterium tuberculosis (strain ATCC 25618 / H37Rv)), P9WHJ3; cell-free RecA intein splicing; inhibition, % (concentration not given with the values); actives 0.75% (n = 290,000); AID 2221, 2009; in the data active = inhibition above about 30%;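 also: 0% = vehicle wells and 100% = reference inhibitor control wells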
Mtb bLac sens: beta-lactam sensitization of Mtb H37Rv, H37Rv; M. tuberculosis H37Rv growth with meropenem, percent inhibition; inhibition, % at 25 µM; actives 0.27% (n = 330,000); call rule not given here;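 also: growth measured after seven days incubation then overnight dye step; 0% = bacteria only wells and 100% = bacteria with antibiotic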
Rv3671c protease: Rv3671c serine protease inhibitors, primary screen, biochemical, fluorescence polarization, M. tuberculosis H37Rv; inhibition, % at 5.96 µM; P9WHR9; actives 0.048% (n = 320,000); in the data active = inhibition above about 38%;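 also: extracellular domain of Rv3671c used as enzyme; 0% = enzyme with DMSO and 100% = no enzyme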
Mtb UGM inh: M. tuberculosis UGM enzyme inhibitors, primary screen, biochemical, fluorescence polarization, single point. purified UGM, fluorescence polarization probe displacement. inhibition, % at 10 µM. actives 0.06% (n = 320,000). AID 504406, 2011; in the data active = inhibition above about 10%, passing the limit was not always enough
Target sequence (P9WIQ1 whole entry, looked up): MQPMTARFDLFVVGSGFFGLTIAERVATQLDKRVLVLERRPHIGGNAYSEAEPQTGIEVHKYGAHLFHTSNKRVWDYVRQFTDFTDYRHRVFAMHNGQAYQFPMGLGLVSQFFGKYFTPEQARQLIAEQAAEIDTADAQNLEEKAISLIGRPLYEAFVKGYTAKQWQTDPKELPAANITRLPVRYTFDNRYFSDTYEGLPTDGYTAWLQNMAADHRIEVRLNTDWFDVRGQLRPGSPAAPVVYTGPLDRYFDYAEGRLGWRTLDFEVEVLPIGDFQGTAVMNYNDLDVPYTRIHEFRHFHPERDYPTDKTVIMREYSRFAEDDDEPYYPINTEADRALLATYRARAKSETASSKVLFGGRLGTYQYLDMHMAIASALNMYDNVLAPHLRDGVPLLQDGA
* marks the source's active call; other numbers are inactive results. Rows were chosen to be rich in hits. Some 4% of all compounds tested hit in one or more screens of this group.

Results for CCOc1ccc(-n2cnnn2)cc1S(=O)(=O)Nc1c(C)cccc1C ?
FBA Mtb inh: 0; GDH-TPI inh: 2; RecA intein inh: 3; Mtb bLac sens: 1; Rv3671c protease: -6; Mtb UGM inh: 0

What do the screens show for `COc1ccc(CN2CCN(C(=O)CCC(=O)Nc3nnc(C4CCCCC4)s3)CC2)cc1F`?
FBA Mtb inh: -1; GDH-TPI inh: 2; RecA intein inh: -1; Mtb bLac sens: 4; Rv3671c protease: 3; Mtb UGM inh: -3

What do the screens show for `COc1ccc(C2=NOC3(CC(=O)N(c4ccc(F)cc4)C3=O)C2)cc1` (stereo not given)?
FBA Mtb inh: -1; GDH-TPI inh: 6; RecA intein inh: -6; Mtb bLac sens: -5; Rv3671c protease: -11; Mtb UGM inh: 0

What do the screens show for `COc1ccc(CNc2nc3nc(C)c(Cl)c(C)n3n2)cc1`?
FBA Mtb inh: 4; GDH-TPI inh: 6; RecA intein inh: 0; Mtb bLac sens: -2; Rv3671c protease: 6; Mtb UGM inh: 4

How did Cc1noc(/C=C/N(C)C)c1S(=O)(=O)N1CCCC(C(=O)NCc2cccs2)C1 (stereo not given) do in these assays?
FBA Mtb inh: 0; GDH-TPI inh: 38*; RecA intein inh: 3; Mtb bLac sens: 7; Rv3671c protease: -21; Mtb UGM inh: 2

What do the screens show for `O=C(OCC(=O)N1CCCC1=O)c1nc(Cl)c(Cl)c(Cl)c1Cl`?
FBA Mtb inh: -2; GDH-TPI inh: 4; RecA intein inh: -2; Mtb bLac sens: 0; Rv3671c protease: 4; Mtb UGM inh: -8

What do the screens show for `O=C(Nc1ccc(O)cc1)/C(=C\C=C\c1ccccc1)NC(=O)c1ccccc1`?
FBA Mtb inh: 1; GDH-TPI inh: 74*; RecA intein inh: 8; Mtb bLac sens: -7; Rv3671c protease: -4; Mtb UGM inh: -3

What do the screens show for `Cc1ccc(S(=O)(=O)Nc2nc3ccccc3nc2NCC2CCCO2)cc1C` (stereo not given)?
FBA Mtb inh: 19; GDH-TPI inh: 33*; RecA intein inh: 4; Mtb bLac sens: -3; Rv3671c protease: 10; Mtb UGM inh: -1

What do the screens show for `CCCCn1nc2cc(C(=O)NCc3ccccc3OC)ccc2c1OCC`?
FBA Mtb inh: 19; GDH-TPI inh: -8; RecA intein inh: 1; Mtb bLac sens: 26; Rv3671c protease: -3; Mtb UGM inh: 2

How did Cc1ccc(-c2cc(C(=O)N3CCCC3)c3ccccc3n2)s1 do in these assays?
FBA Mtb inh: active; GDH-TPI inh: 18; RecA intein inh: -2; Mtb bLac sens: 0; Rv3671c protease: 4; Mtb UGM inh: -3

How did CSc1ccc(-c2cc(=O)c3ccccc3o2)cc1 do in these assays?
FBA Mtb inh: active; GDH-TPI inh: 45*; RecA intein inh: -25; Mtb bLac sens: 70; Rv3671c protease: -8; Mtb UGM inh: 2

What do the screens show for `COC(=O)c1sc(NC(=S)NNC(=O)c2c(Br)c(C)nn2C)c(C(=O)OC)c1C`?
FBA Mtb inh: -1; GDH-TPI inh: 53*; RecA intein inh: 5; Mtb bLac sens: -6; Rv3671c protease: 9; Mtb UGM inh: 1

What do the screens show for `Cn1c2ccccc2c2cc(/C=C(\NC(=O)c3ccccc3)C(=O)O)ccc21`?
FBA Mtb inh: -3; GDH-TPI inh: 35*; RecA intein inh: 0; Mtb bLac sens: -5; Rv3671c protease: -4; Mtb UGM inh: 4

What do the screens show for `Nc1c(Cl)ncnc1N/N=C/c1cccnc1`?
FBA Mtb inh: 2; GDH-TPI inh: 40*; RecA intein inh: -4; Mtb bLac sens: -2; Rv3671c protease: -6; Mtb UGM inh: -4

How did c1ccc(C(c2nnnn2C2CCCCC2)N2CCc3ccccc3C2)nc1 (stereo not given) do in these assays?
FBA Mtb inh: 69*; GDH-TPI inh: 2; RecA intein inh: 6; Mtb bLac sens: 10; Rv3671c protease: -27; Mtb UGM inh: -1

Results for COc1cccc(N(CC(=O)NCCSCc2ccc(Cl)cc2)S(C)(=O)=O)c1 ?
FBA Mtb inh: -3; GDH-TPI inh: 11; RecA intein inh: 1; Mtb bLac sens: -4; Rv3671c protease: 15; Mtb UGM inh: 0

Results for CC(C)(C)C(=O)Nc1ccc(/C=C/C(=O)c2ccco2)cc1 ?
FBA Mtb inh: 2; GDH-TPI inh: 49*; RecA intein inh: 2; Mtb bLac sens: 44; Rv3671c protease: 4; Mtb UGM inh: -2

How did Cc1cccc(NC(=S)N/N=C/c2ccc(Cl)c([N+](=O)[O-])c2)c1 do in these assays?
FBA Mtb inh: -1; GDH-TPI inh: 30; RecA intein inh: 0; Mtb bLac sens: -6; Rv3671c protease: -4; Mtb UGM inh: 1

Results for Nc1c(C(=O)Nc2ccccc2F)sc2nc(Cc3ccccc3)cc(C(F)(F)F)c12 ?
FBA Mtb inh: 0; GDH-TPI inh: 9; RecA intein inh: -16; Mtb bLac sens: 3; Rv3671c protease: 6; Mtb UGM inh: 26*

Results for CCOC(=O)C(C)Sc1nc(N2CCOCC2)c2c(c1C#N)CC(C)(C)OC2 (stereo not given) ?
FBA Mtb inh: 2; GDH-TPI inh: 2; RecA intein inh: 0; Mtb bLac sens: -13; Rv3671c protease: -3; Mtb UGM inh: 0

What do the screens show for `Cn1c(C(=O)N2CCN(C(=O)c3ccco3)CC2)cc2c(=O)n3ccccc3nc21`?
FBA Mtb inh: active; GDH-TPI inh: 19; RecA intein inh: -452; Mtb bLac sens: 3; Rv3671c protease: -8; Mtb UGM inh: 1

How did CCN1C(=O)NC(=O)/C(=C\c2cn(CC(=O)N3CCCC3)c3ccccc23)C1=O do in these assays?
FBA Mtb inh: -10; GDH-TPI inh: -3; RecA intein inh: 4; Mtb bLac sens: 12; Rv3671c protease: -13; Mtb UGM inh: 52*

How did CC(CC(c1ccccc1)N1CCc2ccccc2C1)=NO (stereo not given) do in these assays?
FBA Mtb inh: -4; GDH-TPI inh: 9

What do the screens show for `O=C(CN(C(=O)CCC(=O)Nc1ccccn1)c1ccc2c(c1)OCO2)NCc1ccc(F)cc1`?
FBA Mtb inh: 0; GDH-TPI inh: -3; RecA intein inh: 1; Mtb bLac sens: 3; Rv3671c protease: -2; Mtb UGM inh: -1

How did CCN(CC)CCn1c(-c2ccc(C)cc2)nc(=S)c2c1CC(C)(C)OC2 do in these assays?
FBA Mtb inh: -2; GDH-TPI inh: 32*; RecA intein inh: -1; Mtb bLac sens: -6; Rv3671c protease: -9; Mtb UGM inh: 0

How did CCc1cc(=O)oc2c(CNCc3ccccc3F)c(O)c(Cl)cc12 do in these assays?
FBA Mtb inh: active; GDH-TPI inh: 23; RecA intein inh: -36; Mtb bLac sens: -5; Rv3671c protease: -4; Mtb UGM inh: -1

Results for O=S(=O)(Nc1ccc(N2CCOCC2)cc1)c1c(F)cc(F)cc1Br ?
FBA Mtb inh: 0; GDH-TPI inh: -1; RecA intein inh: 0; Mtb bLac sens: 4; Rv3671c protease: 11; Mtb UGM inh: -3

Results for CC(=O)NC1=C(N(C)C2CCS(=O)(=O)C2)C(=O)c2ccccc2C1=O (stereo not given) ?
FBA Mtb inh: 1; GDH-TPI inh: 2; RecA intein inh: 26; Mtb bLac sens: -1; Rv3671c protease: -52; Mtb UGM inh: -4
